Glioma ERSR ind: induces the endoplasmic reticulum stress response in human glioma cells; U87-MG GRP78 promoter luciferase reporter, 16 h; Potency, µM, for inactives: at the highest dose activation, actives largely listed as activators; 0.02% of 420,000 active; note: series mostly up to about 76 µM; % of control where 0% means no effect; nearly all actives have a fitted effect of over 35% in size
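ERSR induction read as luciferase luminescence (Bright-Glo, 10 min at room temperature) in stably transfected human U87-MG glioma cells exposed to compounds for 16 h, using GRP78 as sensor.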
ALOX12 inh: blocks human arachidonate 12S-lipoxygenase. P18054. purified 12hLO, xylenol orange hydroperoxide absorbance. Potency, µM (highest dose often 108 µM), inactives show at the highest dose activity change, negative = inhibition, actives largely listed as inhibitors. 1.1% of 580,000 active; note: % is set by controls: 0 for no effect and ±100 for the full control effect
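Hydroperoxide product was detected by ferrous iron/xylenol orange as the 573 to 405 nm absorbance ratio. Arachidonic acid at 40 uM (final) was turned over for 30 min at room temperature by 150 nM human 12hLO, pH 7.0 Hepes buffer, after 15 min compound preincubation.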
Apoferritin bind: candidate novel general anesthetic via apoferritin binding; 0.074% of 350,000 active; Potency, µM (series often up to 77.5 µM), for the others: at the highest dose activity change, negative = displacement, most hits filed as inhibitors; apoferritin/1-aminoanthracene competitive binding, fluorescence; note: % is set by controls: 0 for no effect and ±100 for the full control effect; nearly all actives have a fitted effect of over 20% in size
Target sequence (P02791 2-175 limits assumed): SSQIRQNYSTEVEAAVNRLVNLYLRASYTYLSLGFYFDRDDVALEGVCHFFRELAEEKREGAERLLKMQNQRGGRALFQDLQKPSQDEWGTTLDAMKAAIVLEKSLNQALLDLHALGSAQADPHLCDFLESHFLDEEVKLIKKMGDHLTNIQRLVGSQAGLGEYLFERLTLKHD
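Horse-spleen apoferritin (10 uM) in 50% saturated 1-aminoanthracene in PBS was incubated 10 min at room temperature with compound. Fluorescence (ex 380, em 535 nm) was normalized to free and bound 1-AMA, with concentration-response fitted by a four-parameter Hill equation.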
IDH1 R132H inh: human IDH1 R132H inhibition. O75874. IDH1-R132H enzyme, NADPH consumption, diaphorase/resazurin fluorescence. Potency, µM (doses to about 76.6 µM), for the others: at the highest dose activity change, negative = inhibition, hits mostly inhibitors. 0.093% of 390,000 active. AID 602179; note: % is set by controls: 0 for no effect and ±100 for the full control effect; nearly all actives have a fitted effect of over 65% in size
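IDH1-R132H (0.5 ug/mL dispensed) in pH 7.5 Tris buffer was preincubated 30 min with compound, then given a substrate mix of 0.016 mM NADPH and 2 mM alpha-KG for 80 min at room temperature; remaining NADPH was read by diaphorase/resazurin fluorescence.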
TrxR1 substrate: is turned over as a substrate by rat TrxR1; O89049; purified TrxR1 substrate turnover, NADPH consumption readout; Potency, µM (titrated, usually from 114 µM), inactives show at the top dose activity change, negative = substrate turnover; 0.01% of 390,000 active; note: % is set by controls: 0 for no effect and ±100 for the full control effect; nearly all actives have a fitted effect of over 50% in size
Target sequence (O89049 whole entry, looked up): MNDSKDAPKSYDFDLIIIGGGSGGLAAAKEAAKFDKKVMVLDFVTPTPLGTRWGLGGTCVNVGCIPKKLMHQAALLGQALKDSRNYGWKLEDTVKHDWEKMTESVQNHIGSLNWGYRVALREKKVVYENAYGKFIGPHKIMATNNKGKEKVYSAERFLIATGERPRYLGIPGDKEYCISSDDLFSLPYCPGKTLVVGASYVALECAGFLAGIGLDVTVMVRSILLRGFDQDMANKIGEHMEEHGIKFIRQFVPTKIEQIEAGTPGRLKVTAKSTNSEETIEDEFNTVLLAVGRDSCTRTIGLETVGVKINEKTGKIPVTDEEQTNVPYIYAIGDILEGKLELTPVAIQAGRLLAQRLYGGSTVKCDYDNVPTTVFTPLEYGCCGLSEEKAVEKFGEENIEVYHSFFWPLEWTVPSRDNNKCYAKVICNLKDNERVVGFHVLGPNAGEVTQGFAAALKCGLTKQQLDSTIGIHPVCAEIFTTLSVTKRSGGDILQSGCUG
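Rat TrxR1, dispensed at 90 nM, was prereduced with 400 uM NADPH (final) for 5 min at ~22 deg C, then incubated with compound 15 min before 400 uM selenite. A first-read NADPH fluorescence drop versus no-compound background flagged substrates.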
rTrxR1 inhibitor: inhibitors of rat thioredoxin reductase 1; O89049; recombinant rTrxR1, NADPH fluorescence consumption, selenite substrate; Potency, µM (doses to about 114 µM), for inactives: at the top dose activity change, negative = inhibition, actives largely listed as inhibitors; 1% of 390,000 active; note: % is set by controls: 0 for no effect and ±100 for the full control effect; nearly all actives have a fitted effect of over 65% in size
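Rat TrxR1 (90 nM in the dispensed reagent) was pre-reduced with 400 uM NADPH for 5 min at room temperature, then incubated with compound for 15 min. After 400 uM selenite was added, NADPH fluorescence (Ex 340/Em 450 nm) was followed for 8 min.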
Numbers without * were called inactive; ? = inconclusive; . = no result given; [ ] = remark or other dose. This is a sample that favours compounds with a hit; in the whole collection about 1.7% have one here. Calls come from the whole dose curve; as a rule, active = well fitted curve in the direction sought with a large enough effect; inconclusive = small, poorly fitted or top-dose-only effect, or another doubt; inactive = no such curve, though single readings can be large; an effect the other way counts as inactive or inconclusive. Potency is the fitted concentration of half-maximal effect.

SMILES	Glioma ERSR ind	ALOX12 inh	Apoferritin bind	IDH1 R132H inh	TrxR1 substrate	rTrxR1 inhibitor
C/C(CC(c1ccccc1)c1c(O)c2ccccc2oc1=O)=N\Nc1ccc([N+](=O)[O-])cc1[N+](=O)[O-] (stereo not drawn)	-3%	-17%	-3%	-11%	-20%	?
C=C1C(=O)[C@@]23C[C@H]4[C@@H]5[C@@]6(C)CCC[C@@]57[C@@H]2[C@@H](O)[C@@H]1C[C@H]3[C@H]7N4C6	-10%	-8%	.	-12%	1%	22µM*
C[C@]12CC[C@H]3[C@@H](CC[C@@]45O[C@H]4C(O)=C(C#N)C[C@]35C)[C@H]1CC[C@H]2O	.	-6%[57.4 µM]	.	.	.	.
O=C(Cn1c(=O)oc2ccccc21)N1[C@H]2CC[C@@H]1c1cnc(-c3ccc(F)cc3)nc1C2	.	22%	.	.	.	.
Cc1ccc2cc(C=C(C#N)C#N)c(Cl)nc2c1	-3%	-20%	118%	1%	-3%	25µM*
COCCN1C(=O)CO[C@H]2CN(C(C)C)C[C@H]21	.	5%[176 µM]	.	.	.	.
CCc1ccc(CN2CCN(Cc3cc(Br)ccc3O)CC2)cc1	-4%	0.63µM*	1%	2%	-1%[57.1 µM]	8%[57.1 µM]
CCN1C(=O)/C(=C/c2ccc3c(c2)CCN3CCCCl)C(=O)NC1=S	-3%	?	-16%	-7%	-5%	28µM*
CC1COC2=C1C(=O)C(=O)c1c2ccc2c1CCCC2(C)C (stereo not drawn)	-5%	.	?	.	.	.
O=C(COC(=O)c1cc(Br)cc(Br)c1O)NC12CC3CC(CC(C3)C1)C2	.	-2%	.	.	.	.
CCOc1ccc(N2C(=O)/C(=C/c3ccc(C)o3)C(=O)NC2=S)cc1	-2%	?	-21%	-6%	-3%	25µM*
COc1cccc(CC(=O)N2CCC3(CC2)NCc2ccccc2-n2ccnc23)c1	.	8%	.	.	.	.
COCCC(=O)N1[C@H]2CC[C@@H]1c1cnc(-c3ccc(F)cc3)nc1C2	.	1%	.	.	.	.
O=S(=O)(Cc1ccc(F)cc1)C(c1ccc(F)cc1)c1ccc(F)cc1	.	1%	.	.	.	.
C=CCN1C(=O)/C(=C/c2ccc3c(c2)CCCN3CCC)C(=O)NC1=S	-1%	-40%	-3%	?	0%[57.1 µM]	10µM*
CCC(C)N1C(=O)/C(=C\c2cc3c4c(c2)CCCN4CCC3)C(=O)NC1=S (stereo not drawn)	-2%	?	-22%	7%	-1%	32µM*
CC(C)N1C(=O)CC2(CC[N+](C)(CCOC(=O)C(O)(c3ccccc3)c3ccccc3)CC2)C1=O (stereo not drawn)	-4%	35µM*	-19%	5%	-5%[57.1 µM]	17%
CCC(C)N1C(=O)/C(=C\c2cnc(N(C)C)nc2)C(=O)NC1=S (stereo not drawn)	-12%	?	-11%	-2%	9%[57.1 µM]	14µM*
Cc1ccc(N2C(=O)NC(=O)/C(=C\C=C\c3ccco3)C2=O)cc1C	-13%	40µM*	-22%	-5%	-2%	50µM*
CN(C)Cc1ccccc1-c1ccc2n(c1=O)C[C@H]1C[C@@H]2CN(C(=O)C2CCCCC2)C1	.	4%[176 µM]	.	.	.	.
Cc1cccc(N2C(=O)NC(=O)/C(=C/c3ccc([N+](=O)[O-])o3)C2=O)c1	-5%	.	-10%	-1%	-3%	13µM*
Cc1ccc2c(c1)=NC(=O)/C(=C/c1c(O)[nH]c(=O)[nH]c1=O)C=2	-6%	?	93%	-2%	5%	?
COc1cc(O)c(C(=O)O)c(-c2cc(O)c(O)cc2C)c1	3%	3.2µM*	-10%	-4%	0%[57.1 µM]	0.79µM*
O=[N+]([O-])c1ccc(O)c([N+](=O)[O-])c1	0%	-25%	-18%	0%	-12%	-14%
CC(C)C[C@H]1C(=O)N2CCC[C@H]2[C@]2(O)O[C@](NC(=O)[C@@H]3C=C4c5cccc6[nH]c(Br)c(c56)C[C@H]4N(C)C3)(C(C)C)C(=O)N12	-3%	.	-19%	.	-4%[57.1 µM]	?
SMILES	Glioma ERSR ind	ALOX12 inh	Apoferritin bind	IDH1 R132H inh	TrxR1 substrate	rTrxR1 inhibitor
Cc1cc(/C=C2\C(=O)NC(=O)N(c3cccc(F)c3)C2=O)c(C)n1-c1ccc(C(=O)O)c(Cl)c1	-2%	7.9µM*	7%	1%	-6%	-19%
Cc1ccc(-n2sc3ccccc3c2=O)cc1	-9%	1.1µM*	-6%	5%	-15%	100%
COc1ccc(CC(=O)N2CCCN(C)C3(CCN(C)CC3)C2)cc1OC	.	-19%	.	.	.	.
COc1cc(NC(=O)OC[C@H]2C[C@@H]3CCN2C[C@@H]3c2cc(-c3ccc(N(C)C)cc3)nc(C)n2)cc(OC)c1	.	45µM*	.	.	.	.
Cc1ccccc1-n1c(O)c(/C=N/Nc2nc3c(c(=O)n(C)c(=O)n3C)n2C)c(=O)[nH]c1=S	-3%	?	-9%	-2%	-10%	-16%
O=C1NC(=O)N(Cc2ccccc2)C(=O)/C1=C\C=C\c1ccco1	?	40µM*	?	?	-6%[57.1 µM]	?
O=C(O)CC1OCC=C2CN3CCC45C6=CC(=O)C(=O)C([N+](=O)[O-])=C6NC4C1C2CC35 (stereo not drawn)	-11%	.	-3%	17%	16µM*	16µM*
Cc1ccc(N2C(=O)NC(=O)/C(=C\C=C\c3ccco3)C2=O)cc1	-16%	-23%	-2%	-8%	-9%	?
CSc1ncc(/C=C2/C(=O)NC(=O)N(c3ccc(C(C)C)cc3)C2=O)cn1	-2%	?	7%	0%	0%	10µM*
COc1ccc(OC)c(N2C(=O)NC(=O)/C(=C/c3ccc([N+](=O)[O-])s3)C2=O)c1	-5%	40µM*	?	9%	5%[57.1 µM]	?
Cc1cc(N2CCCC2)ccc1C=C(C#N)C#N	5%	14%	-8%	-4%	5%[11.4 µM]	15%[11.4 µM]
CC1=Nc2ccccc2/C1=C/c1c(O)[nH]c(=O)[nH]c1=O	-4%	28µM*	-14%	1%	-17%	?
COc1cc2c(ccc3c4cc(OC)c(OC)cc4c[n+](C)c23)cc1O	-1%	-5%	.	7%	0%	4%
Cc1nc(-c2cccs2)cc([C@H]2CN3CC[C@H]2C[C@@H]3CNC(=O)c2ccc3c(c2)OCO3)n1	.	34%	.	.	.	.
CC(C)(C)N1C(=O)NC(=O)/C(=C\c2ccc3c(c2)CCN3CCCCl)C1=O	7%	186%	-5%	-11%	-5%[57.1 µM]	?
CC(=O)c1ccc(NC(=O)OC[C@H]2C[C@@H]3CCN2C[C@@H]3c2cc(C3CCCC3)nc(-c3ccncc3)n2)cc1	.	-30%	.	.	.	.
O=C(c1ccoc1)N1CC(CO)C2(CCNCC2)C1 (stereo not drawn)	.	25%	.	.	.	.
